High-throughput results as filed in PubChem.
TROY signal inh: inhibitors of TROY-dependent NF-kB signaling | inhibition, % at 10 µM | Q293 LMP1-TROYcd NF-kB luciferase reporter, 4 h | AID 1347056 | 0.98% of 360,000 active;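 active means compounds whose plate-normalised and pattern-corrected inhibition of the luciferase reporter signal at the single screening dose is 50% or more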
HSP90 refold inh: HSP90 refolding inhibition in rabbit reticulocyte lysate. luciferase refolding luminescence, 3 h. inhibition, % at 5.6 µM. 0.91% of 290,000 active;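 active means inhibition above the screen-wide mean plus 3 SD, computed separately per campaign, cut at about 16% in these data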;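 further: 0% = DMSO wells and 100% = 60 µM geldanamycin wells; inhibitors lower the luminescence because luciferase stays unfolded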
HSF1 inh: HSF1 inhibition | 0.77% of 300,000 active | activity change, negative = inhibition, % at 7.5 µM (by protocol) | NIH3T3-HGL HSE-luciferase, MG132-induced, luminescence 8 h; active compounds read low;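 active means more than half of replicate wells show activity change below -50%, luminescence cut by over half; inconclusive means some wells, but at most half, below -50%; inactive means no replicate well below -50%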;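 further: luciferase reports HSF-1 transcriptional activity via heat shock element; 0% = median of DMSO wells and -100% = zero luminescence signal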
EBV LMP1 NFkB: reduces LMP1-driven NF-kappaB luciferase signal. 0.69% of 350,000 active. inhibition, % at 12.5 µM. LMP1-induced NF-kappaB luciferase reporter cells, luminescence; in the data active means inhibition above about 41%; inconclusive means no clear call, values can overlap the other calls;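 further: 0% = neutral control wells and 100% = reference inhibitor control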
TWEAK-Fn14 inh: TWEAK-Fn14 signaling inhibition; TWEAK-stimulated Fn14 reporter cells, luciferase luminescence, 8 h; inhibition, % at 10 µM; 2% of 360,000 active; in the data active means inhibition above about 50%
HSF1 activator: increases HSF-1 driven luciferase reporter signal; activation, % at 9 µM; AID 504408; NIH3T3-HGL HSF-1 luciferase reporter, MG132, 8 h; 100% = twice DMSO control signal; 1.7% of 300,000 active;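 active means mean replicate activation of at least 50% with a set share of replicates each reaching 50%; inconclusive means only one of those two conditions met; inactive means mean below 50% and too few replicates reaching it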;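 further: 0% = median of the neutral control wells and 100% = twice that signal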
The depositor's hits bear a star; ? = inconclusive; . = not tested or not shown; ! = a repeat was not active. Hits are enriched below; roughly 4.7% of the tested compounds scored in any of these assays.

SMILES | TROY signal inh | HSP90 refold inh | HSF1 inh | EBV LMP1 NFkB | TWEAK-Fn14 inh | HSF1 activator
COc1ccc(C(=O)O/N=C(\N)c2ccccc2)cc1OC | -46.6 | -0.2 | 32.1 | -35.7 | -10.8 | 55.9*
O=C(CN1C(=O)NC2(CCCc3ccccc32)C1=O)Nc1cccc(S(=O)(=O)N2CCCCC2)c1 (stereo not given) | -1.1 | 2.2 | 24.3 | 3.2 | -20.5 | 58.2*
COc1cccc(-c2nc(-c3ccccc3)no2)c1 | -23.7 | -6.0 | -2.3 | -44.8 | 48.8 | 19.5
OC1(c2ccccc2)CC(c2ccccc2)c2ccccc2O1 (stereo not given) | 50.3* | . | . | 10.3 | 11.8 | .
Clc1nc(Nc2ccc(N3CCOCC3)cc2)c2ccccc2n1 | 1.0 | 4.3 | -3.4 | 15.2 | 14.3 | 5.0
COc1cc(CCN(C(=O)c2cc3ccccc3[nH]2)C(c2ccccn2)c2nc3ccccc3[nH]2)cc(OC)c1 (stereo not given) | -17.6 | . | . | . | 19.6 | .
COc1cc(NC(=NS(=O)(=O)c2ccccc2)c2ccccc2)ncn1 | -33.3 | . | . | -1.6 | -7.4 | .
Cc1sc(NC(=O)c2ccccc2F)c(CN2CCCCC2)c1C | -38.3 | 3.8 | 13.1 | -5.3 | -47.8 | 57.7*
C[C@H]1CN([C@@H](C)CO)C(=O)CCCn2cc(nn2)CO[C@@H]1CN(C)C(=O)Nc1cccc(Oc2ccccn2)c1 | -11.7 | . | . | -6.5 | 0.5 | .
CC(=O)Nc1cccc(-c2cc(NC(C)=O)c3ncc(-c4ccc(C(C)=O)cc4)n3c2)c1 | 2.2 | . | . | . | -1.5 | .
Cc1cc([N+](=O)[O-])ccc1NC(=O)c1ccco1 | 6.3 | 0.7 | -2.7 | -8.8 | 14.6 | 9.0
CN1C(=O)[C@H]2[C@@H](c3ccc(C(F)(F)F)cc3)N[C@]3(CCCN(Cc4ccc(Br)cc4)C3=O)[C@H]2C1=O | -0.5 | . | . | -1.3 | -4.7 | .
O=C(NNC(=S)Nc1ccccc1)c1ccc(O)cc1 | -84.2 | -0.7 | 33.2 | -15.0 | -16.8 | 57.3*
CN(Cc1ccccc1)C(c1ccnc2ccccc12)c1nnnn1-c1ccc2c(c1)OCCO2 (stereo not given) | 6.6 | . | . | . | 1.8 | .
COC(=O)C(NS(=O)(=O)c1ccc(N2CCCC2=O)cc1)c1ccccc1 (stereo not given) | -0.8 | -4.7 | 2.3 | 66.6* | -1.9 | -6.7
Cc1cc(C)nc(SCc2cn3cc(Cl)ccc3n2)n1 | -1.8 | -2.4 | 42.0 | -2.9 | 27.2 | 63.8*
CCCCn1nnnc1C(c1ccccc1)N1CCN(c2cccc(C)c2C)CC1 (stereo not given) | 12.6 | . | . | . | 14.6 | .
O=c1cc(-c2c(F)c(F)c(F)c(F)c2F)oc2c(F)c(F)c(F)c(F)c12 | . | -1.1 | -94.4* | . | . | -94.8
CCc1nc2c(OCC(=O)C(C)(C)C)cccn2c1N(C)C(=O)c1ccc(C)cc1 | -5.6 | . | . | . | -10.3 | .
Oc1ccc(NC(=S)N=Nc2c(O)[nH]c3ccc(Br)cc23)cc1 | 24.4 | 2.4 | -4.4 | 36.9 | -30.5 | -1.9
O=C(NC12CC3CC(CC(C3)C1)C2)c1ccco1 | -3.4 | -2.9 | 3.5 | 4.6 | 10.3 | 4.0
CCNC(=O)N(CC)C[C@H]1N[C@@](Cc2ccccc2)(C(=O)OC)[C@H]2C(=O)N(C)C(=O)[C@@H]12 | -1.4 | . | . | 64.6* | -14.6 | .
FC(F)(F)c1cc(-c2ccco2)nc(N2CCN(c3ccccc3)CC2)n1 | -1.9 | -9.1 | 1.4 | -2.0 | -0.7 | 16.2
CC(C)c1nnc(NC(=O)CCc2ccccc2)s1 | -26.1 | 5.1 | -3.9 | -1.8 | -4.8 | -7.0
COc1ccc2cc(CN(C)C(=O)CN3C(=O)NC4(CCCC4)C3=O)ccc2c1 | 2.8 | . | . | 5.4 | 13.9 | .
SMILES | TROY signal inh | HSP90 refold inh | HSF1 inh | EBV LMP1 NFkB | TWEAK-Fn14 inh | HSF1 activator
CCN1C(=O)S/C(=C\c2ccc(N3CCOCC3)cc2C)C1=O | -7.2 | -2.9 | 44.7 | -48.3 | 37.3 | 65.1*
CC[C@H](C)[C@@H](CO)NC(=O)[C@H]1O[C@@H](n2ccc(N)nc2=O)[C@H](O)[C@@H]1O | 10.4 | . | . | . | -30.9 | .
CC(=O)c1ccc(NC(=O)COC(=O)c2c3c(nc4ccccc24)/C(=C\c2cccs2)CCC3)cc1 | 15.6 | 0.4 | 4.7 | -3.8 | 56.8* | 3.4
Cc1ccc(-n2cc(CNCC3CC(=O)N(C4CC4)C3)c(-c3cccc(C)c3)n2)cc1 (stereo not given) | 51.6* | 0.6 | 8.4 | 2.9 | -4.7 | 15.2
O=C(Nc1ccccc1)Nc1cccc(Cl)c1 | -25.7 | 2.6 | . | -12.4 | -23.0 | .
Cc1ccc(S(=O)(=O)CC(CN2CCCCC2)N2CCCCC2)cc1 (stereo not given) | -12.0 | 0.6 | 11.7 | 19.1 | 13.3 | 20.0
COc1ccc(/C=N/NC(=O)CN(C)S(=O)(=O)c2ccc(NC(C)=O)cc2)cc1 | 15.6 | -4.9 | -59.6* | -2.1 | 6.8 | -67.2
Cc1cc(C(=O)CSc2nc(N)cc(=O)[nH]2)c(C)n1CC1CCCO1 (stereo not given) | 4.8 | . | . | 5.3 | 11.1 | .
CC1(Cc2ccccc2OC(F)(F)F)C(=O)Nc2c(Cl)ccc(Cl)c21 (stereo not given) | -3.9 | . | . | . | 9.8 | .
Cc1ccc(N(CC(=O)NCCc2ccc(F)cc2)S(=O)(=O)c2ccc(Cl)c([N+](=O)[O-])c2)c(C)c1 | 22.0 | 5.5 | 84.9 | 3.0 | 52.8* | 89.4*
CCN(CC)Cc1cc(Nc2ccnc3cc(Cl)ccc23)ccc1O | -15.3 | -5.1 | -6.4 | 57.1*! | -60.7 | 11.1
c1cc(C2OCCO2)cs1 | 2.7 | . | . | -7.4 | -4.2 | .
CC(C)N=C(NC#N)SCc1ccccc1F | 2.6 | 1.3 | -10.3 | -8.0 | 15.1 | -9.5
O=C(NCc1cc(Br)cc(Br)c1OC(=O)c1ccccc1[N+](=O)[O-])c1ccccc1 | 34.0 | 0.8 | 2.3 | 7.0 | 55.1* | -3.0
Cc1ccc(C(=O)Nc2ccc(N3CCCCC3)cc2)cc1 | -35.8 | . | . | -27.9 | 13.0 | .
COc1ccc(-c2nnc(Nc3nc4c(OC)cccc4s3)o2)c(OC)c1 | -1.6 | -0.8 | 46.1 | 26.3 | -11.2 | 60.2*
CN(CCOc1ccc(Cl)cc1)C(=O)c1cccc(S(=O)(=O)N2CCN(c3ccc(F)cc3)CC2)c1 | 13.2 | . | . | 3.0 | 63.7* | .
O=C(Nc1ccc(Cl)cc1)N1CCC(c2ccccc2)C1 (stereo not given) | -12.2 | -0.5 | 57.7 | -29.8 | -8.3 | 75.8*
CC(=O)NNc1ncnc2c1cnn2-c1ccc(C)c(C)c1 | 53.9* | 5.1 | -21.3 | 6.6 | 65.6* | -31.4
CC(=O)Nc1cc(-c2ccc(N3CCN(C)CC3)cc2)cn2c(-c3ccc(S(C)(=O)=O)cc3)cnc12 | -21.9 | . | . | . | -28.6 | .
Cc1cccc(C)c1OCC(=O)N=Nc1c(O)[nH]c2ccc(Br)cc12 | 2.4 | 3.8 | -13.0 | 4.5 | 18.0 | -6.9
CCc1nc2ccc(C(=O)NCC3CCCCC3)cn2c1N(C)C(=O)c1cccc(OC)c1 | -2.9 | . | . | . | -10.6 | .
